Test results: PubChem BioAssay AID1688 (National Center for Advancing Translational Sciences (NCATS), 2009)
About 2,400 (1.1%) of roughly 220,000 compounds were called active. Roughly 7% stayed inconclusive and do not appear here. Many of the other results were omitted from the sample, so actives are more common in it than they were. A number with no mark means an inactive call. Calls follow the shape of the dose curve; as a rule, active = well fitted inhibition curve with a large enough effect; inconclusive = small, poorly fitted or top-dose-only effect, or effect the other way; inactive = no such curve, though single readings can be large or run the other way.

assay: qHTS Multiplex Assay to Identify Dual Action Probes in a Cell Model of Huntington: Aggregate Formation (GFP); conditions: PC12 HttQ103-GFP aggregates, Acumen cytometry, 40 h; series mostly up to 9.22 µM; activity change, negative = inhibition: at the top concentration; also: nearly all actives have a fitted effect of over 60% in size
Excerpt: NIH Chemical Genomics Center [NCGC]
NIH Molecular Libraries Probe Production centers Network [MLPCN]
Assay Submitter (PI): Wei Zheng
Huntington's disease is a neurodegenerative disorder caused by a trinucleotide repeat expansion in Exon 1 of the Huntingtin gene. The CAG trinucleotide encodes glutamine and polyglutamine expansions cause cell death in selective areas of the brain. Huntington polyglutamine repeats have the tendency to form aggregates which are observable in later stages of the disease. The exact nature of the aggregates, whether toxic, protective, or insignificant, is unclear.
A stable PC12 cell line containing a gene fusion of Exon 1 of the Huntingtin gene linked to GFP under the control of the inducible ecdysone promoter were used as the cell-based model of Huntington Disease for high throughput screening. Exon 1 of the Huntingtin gene contained an expansion of 103 polyglutamines (Q103) which, when expressed, caused cell death and distinct, bright GFP aggregates. The amount of cell death and the size and intensity of GFP aggregates increased over time and induction level. The cell death were quantified with a measurement of ATP content in the cells. A maximal 40-50% of cell death was observed when the Huntington gene was induced in this cell line.
We optimized this assay in a homogeneous 1536 well format. A quantitative high throughput screen (qHTS) was conducted on the PC12 cells which were induced to express the toxic fusion construct. Small molecules which reduced aggregate formation were identified bu using a laser scanning cytometer calibrated to detect the aggregates in cell lysates.
PC12 cells stably containing a construct with an ecdysone inducible promoter expressing GFP fused to the exon 1 of HTTQ103 (Huntington protein which containing a 103 ployglutamine expansion) were used.
NCGC Assay Protocol Summary:
Sequence, Parameter, Description
1, Reagent, 5 uL 1500 cells/well 1536 TC treated White clear bottom plate
2, Compound, 23 nL Tebufenozide inducer (100 nM final) to all columns
3, Compound, 23 nL 40 uM to 0.5 nM Libraries
5, Reagent, 5 ul ATPLite cell death assay reagent
6, Detector, Aggregate quantitation by Acumen Explorer
Media consisted of phenol red free DMEM + 5% equine serum (Hyclone # SH30072.03 ), 5% supplemented Bovine Calf Serum (Hyclone # SH30074.03 ), 1x pen/strep, no G418
Acumen Explorer was used to quantitate GFP aggregates using the following criteria: […] laser excitation, 500-530 nm emission, the PMT was set at a voltage of 450 volts, and objects ranging in size of […] in size having a signal of 6 STDEV above background were collected.
Control columns: 1 = DMSO, 2= 2 uM teb dilns (1:1), 4 = 100 nM Teb inducer. Sample columns received 100 nM Teb.
% is scaled to controls: 0 for no effect and ±100 for the full control effect; potency is read from the fitted curve at half-maximal effect.

Row | SMILES | Potency | activity change, negative = inhibition
1 | CC[N+]1(CCOC(=O)C(O)(c2ccccc2)c2ccccc2)CCCCC1 |  | 0.998% [at 46.1 µM]
2 | CCCCC(=O)N/N=C/c1c(O)n(CC)c(=S)n(CC)c1=O | 3.98 µM (active) | 
3 | CC(Cc1ccccc1)NC=O (stereo not given) |  | 7.73% [at 46.1 µM]
4 | COc1ccc(-n2c(-c3ccccc3)nc3ccccc3c2=O)cc1 |  | -2.76%
5 | CN1CCCC(=C(c2cccs2)c2cccs2)C1 |  | 12.7% [at 46.1 µM]
6 | Cc1ncc(CC(=O)n2cc(C(=O)c3cc(Cl)ccc3O)cn2)s1 | 14.1 µM (active) | 
7 | CC(C)c1ccc(-n2c(O)c(/C=N/N3CCOCC3)c(=O)[nH]c2=S)cc1 |  | -11.4%
8 | CN1CCN(/N=C/c2c[nH]c3ccccc23)CC1 |  | -7.16%
9 | CCCCCn1c(=O)c(C(=O)NCc2ccccn2)c(O)c2ccccc21 | 31.6 µM (active) | 
10 | O=C(N/N=C/c1ccc([N+](=O)[O-])o1)c1cc([N+](=O)[O-])cc([N+](=O)[O-])c1O |  | 8.73% [at 46.1 µM]
11 | COc1cccc(CN2CCCC(C(=O)c3ccccc3SC)C2)c1O (stereo not given) |  | 7.86%
12 | CC1C2Cn3c(nc4ccccc43)C1N(C)O2 (stereo not given) |  | -32.9%
13 | COC([CH2][Hg])CNC(=O)c1ccccc1OCC(=O)O (stereo not given) |  | 7.98% [at 46.1 µM]
14 | CCCCC(=O)N/N=C/c1c(O)n(-c2ccccc2)c(=O)[nH]c1=O |  | -6.96%
15 | O=Cc1cn(Cc2ccc(F)cc2Cl)c2ccccc12 | 10 µM (active) | 
16 | CCCCCn1c(=O)c(C(=O)Nc2c(C)n(C)n(-c3ccccc3)c2=O)c(O)c2ccccc21 |  | -4.15% [at 46.1 µM]
17 | c1ccc2sc(SNC3CCCCC3)nc2c1 |  | 4.56% [at 46.1 µM]
18 | C=CCN1CCC23c4c5ccc(O)c4O[C@H]2C(=O)CC[C@@]3(O)C1C5 (stereo not given in full) |  | -12.6% [at 46.1 µM]
19 | CCCn1c(C(=O)c2ccccc2OC)nc2ccccc21 |  | 5.56%
20 | CCCCC(=O)N/N=C/c1c(O)n(CCC2=CCCCC2)c(=O)[nH]c1=O |  | 7.87%
